Experimental findings from PubChem BioAssay (Tox21) are described below.

SMILES strings stand for the structures. Records with an inconclusive call do not appear. Entries that show only a call come without a potency. The source made the active and inactive calls. Calls come from the whole dose curve; as a rule, active = well fitted cell-killing curve with a large enough effect in the repeat runs; inconclusive = weak or mixed curves, or effect the other way; inactive = flat fitted curve, though single readings scatter.

The first assay is described as follows: cAMP Responsive Elements (CRE) small molecule antagonists, cell-based qHTS assay: qHTS cell viability counter screen (AID 2060913). Note: nearly all actives have a fitted effect of over 40% in size. The note with it: CRE-bla HEK293T viability, CellTiter-Glo luminescence, 5 h; series mostly up to 92.4 µM. In short, it runs like this:
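HEK293T CRE-bla, 2,000 cells/well, 18 h preincubation; cpd in DMSO + NKH477 0.25 uM final, 3 h 37 C/5% CO2; LiveBLAzer 2 h RT, then CellTiter-Glo 30 min RT, luminescence.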
For orientation: Quantitative high-throughput screening tests each substance at several concentrations.
`O=C(O)c1ccccc1-n1cc(C(=O)O)c(=O)c2cc(Nc3c(F)cc(F)cc3Cl)c(Cl)cc21`: the Potency entry was “inactive”.

Turning to `NC(=O)C(c1ccccc1)(c1ccccc1)[C@@H]1CCN(CCc2ccc3c(c2)CCO3)C1`, the Potency entry was “inactive”.

For `CC(C)c1cccc(O)c1`, the Potency entry was “inactive”.

For `Cc1cccc(Nc2cc(Cl)nc(SCC(=O)O)n2)c1C`, the Potency result was “inactive”.

For `NC(=O)NC(=O)Cc1ccccc1`, the Potency result is “inactive”.

As for `c1cnc2c(n1)CCCC2`, the Potency result is “inactive”.

Turning to `NNC(=O)c1cccc(C(=O)NN)c1`, the Potency result is “inactive”.

Consider `CC(O)C1CCCCC1` (configuration not stated), for which the Potency result was “inactive”.

`C/C=C/C(=O)O`: the Potency entry is “inactive”.

Turning to `CCOC(=O)CC(=O)c1cc(F)c(Cl)nc1Cl`, the Potency entry was “inactive”.

Turning to `C=C(C)C(=O)OCCNC(C)(C)C`, the Potency entry was “inactive”.

With `C=CC(C)(C)O`, the Potency entry was “inactive”.

The next assay can be described thus: cAMP Responsive Elements (CRE) small molecule agonists, cell-based qHTS assay: qHTS cell viability counter screen (AID 2060914). Note: nearly all actives have a fitted effect of over 50% in size. Note: potency is the fitted concentration of half-maximal effect. The settings on record: CRE-bla HEK293T viability, CellTiter-Glo luminescence, 5 h; series mostly up to 92.4 µM. In short, it runs like this: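 Cells are seeded and incubated 18 h, treated with compounds in DMSO for 3 h, read for the bla reporter, then given CellTiter-Glo; luminescence is measured after 30 min at room temperature.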
Turning to `O=C(O)c1ccccc1-n1cc(C(=O)O)c(=O)c2cc(Nc3c(F)cc(F)cc3Cl)c(Cl)cc21`, the Potency result was “inactive”.

In the case of `NC(=O)C(c1ccccc1)(c1ccccc1)[C@@H]1CCN(CCc2ccc3c(c2)CCO3)C1`, the Potency result is “inactive”.

Regarding `CN(C)C(=O)CNC(=O)Cc1ccccc1`, the Potency result was “inactive”.

For `c1ccc(C(O[C@@H]2CCCN(CCc3ccc4c(c3)OCO4)C2)c2ccccc2)cc1`, the Potency entry is “inactive”.

As for `CC(C)c1cccc(O)c1`, the Potency entry is “inactive”.

`Cc1cccc(Nc2cc(Cl)nc(SCC(=O)O)n2)c1C`: the Potency entry is “inactive”.

For `NC(=O)NC(=O)Cc1ccccc1`, the Potency entry was “inactive”.

`CC(=O)N(CC(O)CO)c1c(I)c(C(=O)NCCO)c(I)c(C(=O)NCC(O)CO)c1I` (configuration not stated): the Potency entry is “inactive”.

With `CCCCN(CCCC)C(=O)N(CCCC)CCCC`, the Potency entry was “inactive”.

With `Oc1c(I)cc(I)c2cccnc12`, the Potency result was “inactive”.

Consider `C=CC(=O)OCC(O)COc1ccccc1` (configuration not stated), for which the Potency entry is “inactive”.

In the case of `O=S(=O)(O)c1ccccc1`, the Potency entry is “inactive”.

On to `c1cnc2c(n1)CCCC2`, for which the Potency entry is “inactive”.

In the case of `CC(C)(C#N)c1cc(Cn2cncn2)cc(C(C)(C)C#N)c1`, the Potency entry was “inactive”.

Regarding `NNC(=O)c1cccc(C(=O)NN)c1`, the Potency result was “inactive”.

On to `CC(O)C1CCCCC1` (configuration not stated), for which the Potency entry was “inactive”.

Turning to `Cc1nn(C)c(Oc2ccccc2)c1/C=N/OCc1ccc(C(=O)OC(C)(C)C)cc1`, the Potency entry was “inactive”.

For `C/C=C/C(=O)O`, the Potency entry was “inactive”.

For the compound `CCOC(=O)CC(=O)c1cc(F)c(Cl)nc1Cl`, the Potency result is “inactive”.

Regarding `NC(CS)C(=O)O` (configuration not stated), the Potency result was “inactive”.

As for `Cc1cc(S(=O)(=O)O)ccc1N=Nc1c(O)ccc2ccccc12`, the Potency result is “inactive”.

With `CCCCCCCCn1sc(Cl)c(Cl)c1=O`, the Potency was 43.3 µM (active).

As for `C=C(C)C(=O)OCCNC(C)(C)C`, the Potency result was “inactive”.

For the compound `CN(C(=O)CN(CCO)CC(=O)N(C)C(C)(C)Cc1ccccc1)C(C)(C)Cc1ccccc1`, the Potency result is “inactive”.

For `O=C(Nc1ccc2c(O)c(N=Nc3ccc(N=Nc4ccc(S(=O)(=O)O)cc4)cc3)c(S(=O)(=O)O)cc2c1)c1ccccc1`, the Potency result is “inactive”.

`O=S(=O)(O)c1ccc(N=Nc2c(O)ccc3ccccc23)cc1`: the Potency entry was “inactive”.

For the compound `C=C[C@](C)(O)CC[C@@H]1[C@@]2(C)CCCC(C)(C)[C@@H]2CC[C@@]1(C)O`, the Potency result was “inactive”.

Consider `O=C(O)c1cc(C(=O)O)c(C(=O)O)cc1C(=O)O`, for which the Potency entry was “inactive”.

For `CC(C(O)c1ccccc1)N(C)CCOC(c1ccccc1)c1ccccc1` (configuration not stated), the Potency result is “inactive”.

Consider `COCCOC(=O)c1ccccc1C(=O)OCCOC`, for which the Potency entry is “inactive”.

On to `CC[C@H](NC(C)C)[C@H](O)c1ccc(O)c2[nH]c(=O)ccc12`, for which the Potency result is “inactive”.

Take `c1ccc(C[P+](c2ccccc2)(c2ccccc2)c2ccccc2)cc1`: the Potency entry was “inactive”.

`CCCCCCOCCO`: the Potency entry is “inactive”.

For `CC(C)=CCC/C(C)=C/C=O`, the Potency entry is “inactive”.

Regarding `O=[N+]([O-])c1ccc(O)cc1C(F)(F)F`, the Potency entry was “inactive”.

On to `C=CC(C)(C)O`, for which the Potency entry is “inactive”.

With `CC1(C)S[C@@H]2[C@H](NC(=O)C(c3ccccc3)S(=O)(=O)O)C(=O)N2[C@H]1C(=O)O` (some centres not stated), the Potency entry is “inactive”.

For the compound `O=C(Cl)c1ccc(Cl)cc1Cl`, the Potency entry is “inactive”.

Consider `COC(=O)c1ccc(C(=O)OC)cc1`, for which the Potency entry is “inactive”.

Consider `CC(=O)N/N=C/c1ccc([N+](=O)[O-])o1`, for which the Potency result was “inactive”.
